Inconclusive results are not listed. Entries that show only a call come without a potency. Unmarked numbers belong to inactive results. Calls of active or inactive are those of the source. The call rests on the fitted dose curve; in most records, active means well fitted cell-killing curve with a large enough effect; inconclusive means small, poorly fitted or top-dose-only effect, or effect the other way; inactive means flat fitted curve, though single readings scatter. Where a SMILES comes first, the peptide text is derived from it.
Tests used:
Experiment in all cases: Primary qHTS to identify gynecologic anti-cancer compounds using libraries of approved drugs and bioactive compounds (AID 1345084); further: nearly all actives have a fitted effect of over 55% in size
Settings in all cases: Gynecologic cancer cell panel viability, ATPlite luminescence, 48 h; series mostly up to 57.5 µM
OV90 = system: OV90
Procedure, shortened: (§1)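 Five-concentration response, 48 h; readout is ATP-driven luciferase luminescence.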

PA-1 = system: PA-1
Procedure, shortened: as §1

SKOV3 = system: SKOV3
Procedure, shortened: as §1

Tov-21-G = system: Tov-21-G
Procedure, shortened: as §1

Tov112D = system: Tov112D
Procedure, shortened: as §1
Potency means the concentration at half of the fitted maximal effect.

Row | SMILES | Potency (OV90) | Potency (PA-1) | Potency (SKOV3) | Potency (Tov-21-G) | Potency (Tov112D) | activity change, negative = cytotoxicity (OV90) | activity change, negative = cytotoxicity (PA-1) | activity change, negative = cytotoxicity (SKOV3) | activity change, negative = cytotoxicity (Tov-21-G) | activity change, negative = cytotoxicity (Tov112D)
1 | CC(=O)N[C@H](Cc1c[nH]c2ccccc12)C(=O)OCc1cc(C(F)(F)F)cc(C(F)(F)F)c1 | inactive | inactive | inactive | inactive | inactive | – | – | – | – | –
2 | O=C(O)c1cccc(C(=O)CCC2OC(n3cnc4c(=O)[nH]cnc43)C(O)C2O)c1 (stereo not given) | inactive | inactive | inactive | inactive | inactive | – | – | – | – | –
3 | CC1=C2C(=O)C=C(CO)C2[C@H]2OC(=O)[C@H](C)[C@@H]2[C@@H](OC(=O)Cc2ccc(O)cc2)C1 (stereo not given in full) | inactive | inactive | inactive | inactive | inactive | – | – | – | – | –
4 | CC/C=C\[C@H](O)[C@H](O)C1=C(C)C(=O)[C@]2(O1)C(=O)N[C@@](O)(C(=O)c1ccccc1)[C@@H]2O | inactive | inactive | inactive | inactive | inactive | – | – | – | – | –
5 | CCC(C)C(=O)OC[C@H]1O[C@H](O[C@H]2O[C@H](CO)[C@@H](O)[C@H](O)[C@H]2O)[C@H](O)[C@@H](O)[C@@H]1O (stereo not given in full) | inactive | inactive | inactive | inactive | inactive | – | – | – | – | –
6 | C=Cc1cc2oc(-c3ccc(O)c(F)c3)nc2cc1O | 25.1 µM (active) | inactive | inactive | inactive | inactive | – | – | – | – | –
7 | C/C=C1\[C@H](O[C@@H]2O[C@H](CO)[C@@H](O)[C@H](O)[C@H]2O)OC=C(C(=O)OCCc2ccc(O)cc2)[C@H]1CC(=O)OCCc1ccc(O)cc1 | inactive | inactive | inactive | inactive | inactive | – | – | – | – | –
8 | C=C1CC23CC(=O)C4C(CO)(CO)CCCC4(C)C2CCC1C3 (stereo not given) | inactive | inactive | inactive | inactive | inactive | – | – | – | – | –
9 | C=C(C(=O)O)[C@H]1C[C@]2(C)C(=O)CC[C@]23O[C@H]1C[C@@H]3C | inactive | inactive | inactive | inactive | inactive | – | – | – | – | –
10 | COc1ccc2[nH]c(S(=O)Cc3ncc(C)c(OC)c3C)nc2c1 (stereo not given) | inactive | inactive | inactive | inactive | inactive | – | – | – | – | –
11 | Cn1c2ccc(NC(=O)c3ccccc3)cc2c(=O)n2nc(C(=O)O)cc12 | inactive | inactive | inactive | inactive | inactive | – | – | – | – | –
12 | CC1=CC(=O)C2C(C)(C)CCC[C@]2(C)[C@H]1CC[C@H](C)CC(=O)O (stereo not given in full) | inactive | inactive | inactive | inactive | inactive | – | – | – | – | –
13 | CC1=CC23[C@H](C=C(C(=O)O)[C@@H]2COC(=O)[C@]3(O)CO)[C@@H]1C (stereo not given in full) | inactive | inactive | inactive | inactive | inactive | – | – | – | – | –
14 | CC(C)C1NC(=O)CNC(=O)C2CCCN2C(=O)C(Cc2c[nH]c3ccccc23)NC(=O)CNC(=O)C(Cc2ccc(O)cc2)NC(=O)CNC1=O (stereo not given) (cyclo(GVGYGWP); configuration not given here) | inactive | inactive | inactive | inactive | inactive | – | – | – | – | –
15 | Cc1ccc(Nc2nnc(-c3ccc([N+](=O)[O-])cc3)o2)cc1Cl | inactive | inactive | inactive | inactive | inactive | – | – | – | – | –
16 | O=C(OC[C@H]1O[C@H](O[C@]2(CO)O[C@H](CO)[C@@H](O)[C@@H]2O)[C@H](O)[C@@H](O)[C@@H]1O)c1ccc(O)cc1 | inactive | inactive | inactive | inactive | inactive | – | – | – | – | –
17 | COc1ccc(OC2OC(CO[C@@H]3O[C@@H](C)[C@H](O)[C@@H](O)[C@H]3O)C(O)C(O)C2O)cc1OC (stereo not given in full) | inactive | inactive | inactive | inactive | inactive | – | – | – | – | –
18 | COc1cccc(CN(C(=O)CC(C)(C)C)C2CC(C(=O)N3CCNCC3)N(Cc3ccc4c(c3)OCO4)C2)c1 (stereo not given) | inactive | inactive | inactive | inactive | inactive | – | – | – | – | –
19 | C[C@@H]1O[C@@H](O[C@H]2[C@H](O[C@H]3[C@H](O[C@H]4CC[C@@]5(C)C(CC[C@]6(C)C5CC=C5[C@@H]7CC(C)(C)C[C@@H](O)[C@]7(C)CC[C@]56C)C4(C)C)O[C@H](C(=O)O)[C@@H](O)[C@@H]3O)O[C@H](C(=O)O)[C@H](O)[C@@H]2O)[C@H](O)[C@H](O)[C@H]1O (stereo not given in full) | – | – | – | – | – | 9.77% [at 11.6 µM] | 12.6% [at 11.6 µM] | 6.58% [at 11.6 µM] | 9.44% [at 11.6 µM] | 4.96% [at 11.6 µM]
20 | O=C(CC1CC(c2ccc(F)cc2F)=NO1)N1CCOCC1 (stereo not given) | inactive | inactive | inactive | inactive | inactive | – | – | – | – | –
21 | CC(C)CC(c1c(O)c(C=O)c(O)c(C=O)c1O)C1CCC(C)(O)C2CC(C(C)(C)O)CCC12C (stereo not given) | inactive | inactive | inactive | inactive | inactive | – | – | – | – | –

— PubChem BioAssay (NCATS)
